The list is not random: actives were taken first. Their share in the collection is about 7.3%.
Rab9 promoter act – Rab9 promoter activation; Huh7 Rab9 promoter-luciferase reporter, luminescence, 24 h; Potency, µM (titrated, usually from 9.22 µM), for inactives: at the top dose activation, negative = inhibition, actives largely listed as activators; 2.8% of 320,000 active; AID 485297; also: % of control where 0% means no effect; nearly all actives have a fitted effect of over 60% in size
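Huh7 reporter line, Rab9 promoter upstream of luciferase. Compound exposure 24 h at 37 °C in reduced-serum medium with 10% FBS. Read-out: luminescence.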
KinaseGlo FLuc – counter-screen: inhibitors of Kinase-Glo firefly luciferase; Potency, µM (doses to about 38.3 µM), for inactives: at the highest dose activity change, negative = inhibition, hits mostly inhibitors; Q27757; 0.28% of 200,000 active; Kinase-Glo luciferase, ATP luminescence, 8 min; AID 1379; also: % is scaled to controls: 0 for no effect and ±100 for the full control effect; nearly all actives have a fitted effect of over 60% in size
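Substrate mix (final 50 mM imidazole pH 7.2, 50 mM KCl, 7 mM MgCl2, 10 uM ATP, 0.01% Tween 20, 0.05% BSA) plus pin-tool compound, then Kinase-Glo detection mix; 8 min ambient, luminescence read.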
FLuc modulator – inhibits or activates purified firefly luciferase, miR-21 counter-screen | P08659 | purified FLuc, Km substrates, luminescence inhibition | Potency, µM (series often up to 57.5 µM), for the others: at the top dose activity change, negative = inhibition, usual class: inhibitors | 6.9% of 360,000 active | AID 588342;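 also: plate controls were vehicle for no effect and reference inhibitor for full effect; nearly all actives have a fitted effect of over 55% in size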
Target sequence (P08659 whole entry, looked up): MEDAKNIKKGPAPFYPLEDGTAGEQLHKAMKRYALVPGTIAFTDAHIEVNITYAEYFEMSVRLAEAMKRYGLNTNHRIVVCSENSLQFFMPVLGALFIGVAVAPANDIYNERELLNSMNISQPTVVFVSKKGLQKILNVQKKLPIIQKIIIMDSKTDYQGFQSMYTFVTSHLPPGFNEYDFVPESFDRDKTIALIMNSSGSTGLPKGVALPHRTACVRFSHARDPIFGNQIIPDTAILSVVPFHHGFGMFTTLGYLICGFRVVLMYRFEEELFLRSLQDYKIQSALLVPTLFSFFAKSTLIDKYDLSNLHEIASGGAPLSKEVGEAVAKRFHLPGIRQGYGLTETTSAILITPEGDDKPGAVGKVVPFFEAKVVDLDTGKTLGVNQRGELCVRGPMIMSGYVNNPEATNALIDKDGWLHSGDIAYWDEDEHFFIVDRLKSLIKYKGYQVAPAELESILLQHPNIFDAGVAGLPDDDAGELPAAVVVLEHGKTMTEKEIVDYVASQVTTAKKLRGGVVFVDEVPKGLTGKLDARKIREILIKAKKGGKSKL
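Biochemical qHTS of compounds, final roughly 60 µM downward over six points, against 10 nM purified firefly luciferase using Km concentrations of substrates (10 uM D-luciferin, 10 uM ATP) in Tris acetate pH 7.5 buffer; luminescence output.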
NPC1 promoter act – activators of NPC1 promoter | Huh7 NPC1 promoter luciferase reporter, 24 h | Potency, µM (titrated, usually from 9.22 µM), inactives show top-dose activation, actives largely listed as activators | 2.4% of 320,000 active | AID 485313; also: % of control where 0% means no effect; nearly all actives have a fitted effect of over 60% in size
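In 1536-well qHTS, Huh7 cells harboring an NPC1 promoter–luciferase construct received compound for 24 h; activation was quantified by luminescence following luciferase reagent addition.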
SMN2 splice up – SMN2 splice variant enhancement | 2.8% of 210,000 active | Potency, µM (highest dose often 46.1 µM), for inactives: at the highest dose activity change, positive = activation, actives largely listed as activators | AID 1458 | HEK293 SMN2-luciferase splicing reporter, luminescence, 30-36 h; also: % of control where 0% means no effect; nearly all actives have a fitted effect of over 55% in size
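HEK293 cells carry an SMN2 minigene-luciferase reporter in which exon 7 inclusion puts luciferase in frame. Cells were seeded at 2000 cells/well, attached for 10-12 hours, then exposed to compounds for 30-36 hours at 37C before ONE-Glo luminescence.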
An asterisk follows results filed as active; ? = inconclusive; / = no result shown. Calls follow the shape of the dose curve; as a rule, active = well fitted curve in the direction sought with a large enough effect; inconclusive = small, poorly fitted or top-dose-only effect, or another doubt; inactive = no such curve, though single readings can be large; an effect the other way counts as inactive or inconclusive. Potency is read from the fitted curve at half-maximal effect.

SMILES	Rab9 promoter act	KinaseGlo FLuc	FLuc modulator	NPC1 promoter act	SMN2 splice up
CC(C)Oc1ccc(C(=O)Nc2nc3c(s2)CC(C(C)(C)C)CC3)cc1 (configuration not stated)	/	/	-14%	/	/
COc1ccc(OCC(=O)Nc2cccc(C(C)=O)c2)cc1	7%	-4%	?	7%	-23%
COC1CCN(C(=O)C2CCC(=O)N(C3CCCCCC3)C2)CC1 (configuration not stated)	?	/	17µM*	?	/
Cn1c(NCc2ccccc2F)nc2ccccc21	/	/	17µM*	/	13µM*
O=S(=O)(Nc1ccc(-c2nc3cccnc3s2)cc1)c1cc(F)ccc1F	?	/	?	4%	/
COc1ccc2oc(=O)c(C(=O)Nc3ccccc3O)cc2c1	0.4µM*	/	0.6µM*	1µM*	/
CCn1cc(C(=O)OCC(=O)Nc2cc(Cl)ccc2C)c(=O)c2ccc(C)nc21	/	/	-1%	/	1%
Cc1cccc(OCC2=NS(=O)(=O)c3ccccc3N2)c1	27%	-1%	19µM*	28%	16%
CCOC(=O)c1ccc(N=Nc2c(C)[nH]n(-c3ccccc3)c2=O)cc1	20%	/	?	11%	/
O=C(Cc1ccccc1)c1ccc2c(c1)OCCO2	2.8µM*	-15%	8.5µM*	2.5µM*	?
Cc1ccc(NC(=O)CCc2nnc3n(C)c(=O)c4sccc4n23)cc1C	/	/	2%	/	-9%
O=C(N/N=C/c1cccnc1)c1cc(Br)ccc1O	4µM*	/	4.8µM*	3.2µM*	/
COCc1cc(C)nc(SCc2nc3ccccc3c(=O)[nH]2)c1C#N	-2%	1%	-11%	-1%	/
O=C(NCCc1cn2ccsc2n1)C1CCCCC1	-3%	0%	3%	-3%	-14%
Clc1ccccc1CSc1ncn(-c2ccccc2)n1	?	-3%	7.6µM*	3.5µM*	22µM*
COc1ccc2c(c1)c(=O)c(S(=O)(=O)c1ccc(F)cc1)cn2Cc1ccccc1Cl	/	/	1%	/	-4%
NC(=S)N/N=C/c1c[nH]c2ccccc12	7%	/	-16%	2%	/
C=CCc1cccc2cc(-c3nc4ccc(C(=O)O)cc4[nH]3)c(=O)oc12	/	/	0.43µM*	/	/
CCOc1ccc(CCNC(=O)CCCc2nnc3n(CC)c(=O)c4sccc4n23)cc1	/	/	-4%	/	/
CNC(=O)c1ccccc1NC(=O)c1c(O)c2c([nH]c1=O)CCCC2	-6%	1%	?	2%	6%
O=C1OCCC1Sc1nnc(-c2ccc(Br)cc2)o1 (configuration not stated)	-5%	1%	6µM*	0%	-2%
Oc1c(C=Nc2ccccc2)sc2ccccc12	-4%	2%	3%	-4%	/
CC(=O)Nc1cccc(NC(=O)c2cccc(OCc3ccccc3)c2)c1	1%	/	27µM*	8%	/
Cc1oc(-c2cccc(Br)c2)nc1Cn1c(=O)cc(-c2ccccc2)c2c(C)nn(C)c21	/	/	-2%	/	/
COCCn1c(=O)c(-c2cc(F)cc(F)c2)nc2cnc(Oc3cccc(Cl)c3)nc21	/	-10%	/	/	-14%
SMILES	Rab9 promoter act	KinaseGlo FLuc	FLuc modulator	NPC1 promoter act	SMN2 splice up
CCc1ccc(-c2nn(CC(=O)Nc3ccccc3C)c3c2cnc2ccc(C)cc23)cc1	/	/	1%	/	/
Cn1c(-c2ccccc2F)cc2onc(-c3ccccc3)c2c1=O	0.4µM*	/	0.54µM*	0.32µM*	/
Cc1cc(NC(=O)c2cccc(F)c2)ncc1NC(=O)c1ccco1	2µM*	?	11µM*	1.3µM*	14µM*
CN(C)c1ccc(/C=N/NC(=O)c2ccc(CN3CCOCC3)cc2)cc1Br	-1%	-3%	19µM*	-13%	-38%
Cc1ccc(S(=O)(=O)Nc2ccc(N3CCOCC3)nc2)cc1	-5%	-1%	2%	-4%	-5%
Cc1ccc(-n2ncc3c(N4CCCCC4)ncnc32)cc1	/	/	0.076µM*	/	/
CCCCCCCCCCCCCCCC(N)=O	/	-1%	/	/	5%
CNC(=O)c1cc2c(ccc3ccccc32)o1	?	0%	19µM*	?	29%
Clc1cccc(C2=NC(c3cccs3)=Nc3ccc(Br)cc3N2)c1	/	/	-15%	/	-10%
O=C(NC(=S)Nc1ccc(F)c([N+](=O)[O-])c1)c1ccccc1F	-4%	1%	?	0%	10%
O=C(CCN1C(=O)S/C(=C/c2ccccc2)C1=O)Nc1ccc(C(=O)O)c(O)c1	24%	/	2.4µM*	22%	/
Cc1nc2ccccc2c(=O)n1/N=C/c1cn(-c2ccccc2)nc1-c1cccs1	26%	10%	2.7µM*	19%	-17%
Cc1ccc(-c2nc(SCC(=O)NCc3ccco3)c3c(=O)n(C)c(=O)n(C)c3n2)cc1	/	/	-2%	/	/
Nc1ccccc1C(=O)N=Nc1[nH]c(N)c2ccccc12	2.8µM*	-15%	3.8µM*	3.5µM*	18µM*
Cc1c(C=O)c2cc(OCc3ccccc3)ccc2n1C	4µM*	/	15µM*	?	/
CC(=O)c1c(C)oc2c(Cl)cc(NS(=O)(=O)c3cc(C)c(C)cc3C)cc12	/	/	-2%	/	14%
COC(=O)c1c(-c2cccnc2)csc1NC(=O)c1cc(C)on1	1.8µM*	-6%	6µM*	2µM*	11µM*
CN(C)S(=O)(=O)c1cccc(NC(=O)COC(=O)/C=C/c2ccc3c(c2)OCO3)c1	5%	1%	12µM*	-1%	6%
CCOC(=O)c1cnc2cc(C(F)(F)F)ccc2c1N1CCN(c2cccc(Cl)c2)CC1	/	/	1%	/	23%
CCOC(=O)COc1ccccc1C1Nc2ccccc2C(=O)N1c1cccc(Cl)c1 (configuration not stated)	2.8µM*	0%	-14%	?	20µM*
CCOc1ccc(-n2c(SCC(=O)N3CCCCC3)nc3c([nH]c4ccccc43)c2=O)cc1	/	/	1%	/	/
Cc1ccc(C2C=C(c3ccc(Cl)cc3)Nc3nc(NC(=O)c4ccco4)nn32)cc1 (configuration not stated)	/	/	?	/	1%
CC(=O)N(c1nnc(-c2ccc(C)cc2)s1)C1CCCC1	?	/	13µM*	0%	/
COc1cc(C)ccc1OCc1cc(C(=O)N2CCN(C3CCCCC3)CC2)no1	?	/	17µM*	?	/
COc1ccccc1NC(=O)c1cc(S(=O)(=O)N(C)C2CCCCC2)ccc1F	/	/	5%	/	/
COC(=O)c1c(C)[nH]c(C(=O)/C=C/c2ccccc2Cl)c1C	?	/	?	2µM*	/
O=C(N/N=C/C(Br)=C/c1ccccc1)c1ccc([N+](=O)[O-])cc1	0%	/	2%	-1%	/

High-throughput results as filed in PubChem.
